PubChem BioAssay
Inconclusive results are not listed. Active and inactive are the calls of the source. Cut-off not given; nearly all actives show AC50 up to about 26 µM.

Experiment: JHH-DIPG-1 glioma cell viability, MIPE5.0 library, CellTiter-Glo luminescence, qHTS (AID 1347067);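 further: cells exposed to compound for 48 hours before readout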
Settings: JHH-DIPG-1 glioma viability, CellTiter-Glo ATP luminescence
In the case of `O=C(O)c1cc(O)c2c(c1)C(=O)c1cccc(O)c1C2=O`, the outcome is reported as “inactive”.
For `CC1COC2(CCN(c3nc(=O)c4cc(C(F)(F)F)cc([N+](=O)[O-])c4s3)CC2)O1` (stereo unspecified), the outcome was “inactive”.
For `C=C1/C(=C\C=C2/CCC[C@]3(C)[C@@H]([C@H](C)/C=C/[C@H](C)C(C)C)CC[C@@H]23)C[C@@H](O)C[C@@H]1O`, the AC50 was 26.3 µM (active).
For `Cc1ccnc(NS(=O)(=O)c2ccc(NC(=O)Nc3ccc(S(=O)(=O)Nc4nccc(C)n4)cc3)cc2)n1`, the outcome was “inactive”.
For `Nc1n[nH]c2nnc(-c3c(-c4ccccc4)nn4ccccc34)cc12`, the outcome was “inactive”.
In the case of `CCCCCNC(=O)N1CCC(CN(Cc2ccc(Cl)cc2)Cc2ccc([N+](=O)[O-])s2)C1` (stereo unspecified), the AC50 is reported as 23.5 µM (active).
For `c1nc2nc(Nc3ccc(N4CCOCC4)cc3)nc(NC3CCCCC3)c2[nH]1`, the AC50 was 5.9 µM (active).
With `CCC(C)CCCCC(=O)N[C@@H](CCN)C(=O)NC(C(=O)N[C@H](CCN)C(=O)N[C@@H]1CCNC(=O)C([C@@H](C)O)NC(=O)[C@@H](CCN)NC(=O)[C@@H](CCN)NC(=O)[C@@H](CC(C)C)NC(=O)[C@H](Cc2ccccc2)NC(=O)[C@H](CCN)NC1=O)[C@@H](C)O` (stereo partly specified) the outcome was “inactive”.
With `CN(C)CCCNC(=O)c1ccc(-c2cc(O)c3ncccc3c2)cc1` the outcome was “inactive”.
For `COc1ccc(CC2SC(=O)NC2=O)cc1C(=O)NCc1ccc(C(F)(F)F)cc1` (stereo unspecified), the outcome was “inactive”.
With `Cc1nc2c([nH]1)CCN(C(=O)c1ccc(NC(=O)c3ccccc3-c3ccccc3)cc1)c1ccccc1-2` the outcome was “inactive”.
